Screening data deposited in PubChem by National Center for Advancing Translational Sciences (NCATS).
In the library only some 21% were active in any assay of this set; here they are far more common.
DRD3 antagonist: antagonists of human D3 dopamine receptor; P35462; D3R cells, DiscoveRx beta-arrestin luminescence, antagonist mode; stronger effect = lower value; max response, negative = inhibition, %; 2.5% of 360,000 active; in the data active = max response below about -50%; inconclusive = no clear call, values can overlap the other calls; note: % is set by controls: 0 for no effect and ±100 for the full control effect
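Cells plated overnight at 1500 cells/well, then exposed to library compounds with dopamine controls for 90 minutes at 37 degrees C. DiscoveRx reagent added for 30–60 minutes at room temperature; luminescence read, quantitative HTS format.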
DT40 TDP1 CPT: DT40-hTDP1 cell growth loss with CPT. chicken DT40 Tdp1-/-;hTDP1 cells + 20 nM CPT, ATP luminescence, 48 h. Potency, µM (series often up to 46.2 µM), without a hit: at the highest dose activity change, negative = growth inhibition, hits mostly inhibitors. 12% of 420,000 active; note: potency is the fitted concentration of half-maximal effect; % is set by controls: 0 for no effect and ±100 for the full control effect; nearly all actives have a fitted effect of over 55% in size
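Chicken DT40 Tdp1-/- cells stably complemented with human TDP1 were seeded at 400 cells/well in medium containing 20 nM camptothecin, exposed to pin-transferred compounds, and grown at 37 °C for at least 48 hr. Viability was read as ATP luminescence.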
ClpP mod: qHTS Assay for Activators of ClpP. ATP-dependent Clp protease proteolytic subunit (Bacillus subtilis (strain 168)), P80244. purified B. subtilis ClpP, FRET peptide cleavage, 20 min. Potency, µM (titrated, usually from 57.5 µM), for inactives: top-dose activity change, negative = active. 1.9% of 340,000 active. AID 651965, 2013; active = well fitted falling curve with a large enough effect; inconclusive = small, poorly fitted or top-dose-only effect; inactive = no such curve, though single readings can be large or run the other way; note: potency is the fitted concentration of half-maximal effect; the source files actives as falling curves though it sought activators and does not explain the sign; nearly all actives have a fitted effect of over 65% in size
Target sequence (P80244 whole entry, looked up): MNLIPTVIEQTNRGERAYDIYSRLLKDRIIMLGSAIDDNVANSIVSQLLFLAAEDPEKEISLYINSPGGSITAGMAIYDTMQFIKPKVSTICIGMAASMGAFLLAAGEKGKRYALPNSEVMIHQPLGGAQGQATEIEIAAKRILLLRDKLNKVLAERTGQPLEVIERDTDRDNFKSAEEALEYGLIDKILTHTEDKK
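FRET quenching reversal measured ClpP activation: 10 microg/mL B. subtilis ClpP at pH 8 with the FRET-FV decapeptide, read at 430 nm after 320 nm excitation. The 20-min minus 0-min signal was scaled between DMSO/no-enzyme wells and ADEP (5.8 microM final).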
IL-1B inflam inh: inhibitors of inflammasome signaling (IL-1 beta secretion). THP-1 LPS/ATP IL-1B secretion, AlphaLISA, 16 h; stronger effect = lower value. activity change, % at 57.5 µM. 4.7% of 360,000 active; in the data active = activity change below about -50%; inconclusive = mostly about -30% to -49%; note: % is set by controls: 0 for no effect and ±100 for the full control effect
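Secreted IL-1B measured by AlphaLISA bead assay after 16 h compound exposure of THP-1 cells; compounds (final up to 57.5 uM) added 1 h before LPS (250 ng/mL) and ATP (1.25 mM) stimulation; lower signal means less secretion.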
D3 ag: D3 dopamine receptor (human) agonism; P35462; D3R DiscoveRx beta-arrestin cells, luminescence, 90 min; max activation, %; 0.58% of 410,000 active; in the data active = max activation above about 30%; note: 0% is about no effect
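Cells at 1500/well, incubated overnight, then treated with pinned compounds (dopamine as control) for 90 min at 37 degrees C. DiscoveRx reagent added for 30 - 60 minutes at room temperature; luminescence read.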
TDP1 cell noCPT: qHTS for Inhibitors of human tyrosyl-DNA phosphodiesterase 1 (TDP1): qHTS in cells in absence of CPT. DT40 Tdp1-/- hTDP1 cells, no CPT, ATP luminescence, 48 h. Potency, µM (titrated, usually from 46.2 µM), inactives show at the highest dose activity change, negative = growth inhibition, usual class: inhibitors. 15% of 420,000 active. AID 686978, 2013; note: potency is the fitted concentration of half-maximal effect; % is set by controls: 0 for no effect and ±100 for the full control effect; nearly all actives have a fitted effect of over 55% in size
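Seeded 400 DT40-hTDP1 cells/well (vehicle DMSO, no 20 nM CPT); pinned compounds; ≥48 hr at 37 °C; CellTiter-Glo luminescence as viability measure.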
The depositor's hits bear a star; ? = inconclusive; . = not tested or not shown. Unless noted, calls come from the whole dose curve; as a rule, active = well fitted inhibition curve with a large enough effect; inconclusive = small, poorly fitted or top-dose-only effect; inactive = flat fitted curve, though single readings scatter.

SMILES | DRD3 antagonist | DT40 TDP1 CPT | ClpP mod | IL-1B inflam inh | D3 ag | TDP1 cell noCPT
CC1=C(C(=O)Nc2ccc(Cl)cc2)C(c2cccs2)n2nc(SCc3cccc(Cl)c3)nc2N1 (stereo not drawn) | . | -3% | -9% | . | 7 | -21%
CNC(=O)COC(=O)c1ccccc1C(=O)c1ccc(Cl)c([N+](=O)[O-])c1 | -61* | ? | -2% | -107* | 0 | ?
Cc1cc2cc(CN(CC3CCCO3)C(=S)Nc3ccccc3)c(=O)[nH]c2cc1C (stereo not drawn) | 17 | 6.5µM* | -6% | -15 | -9 | 5.8µM*
CC1=C(C(=O)Nc2cccc(C(=O)NC(C)c3ccccc3)c2)SCCO1 (stereo not drawn) | -23 | ? | -1% | -10 | -3 | 16µM*
COc1ccc(/C=C(/NC(=O)c2ccc(OC)cc2)C(=O)NCCc2c[nH]c3ccccc23)cc1 | -11 | 17% | -2% | -5 | 5 | 4%
CCOC(=O)c1cc2sccc2n1CC(=O)N1CCCc2ccccc21 | -15 | ? | -5% | -50* | 3 | ?
Cc1ccccc1-n1c(Cn2c(=O)sc3ccccc32)nnc1SCC(=O)N1CCCC1 | 0 | -19% | -2% | -7 | -2 | -4%
Fc1ccc(Nc2nc(-c3cccc(Cl)c3)c3c(n2)-c2ccccc2OC3)c(F)c1 | . | -17% | -16% | . | -10 | -27%
O=c1c(-c2ccccc2)nc2cnc(Oc3cccc(Cl)c3)nc2n1C1CC1 | . | 6% | . | . | . | -9%
COc1ccc(Cl)cc1-n1cc(-c2ccccc2)nc1SCC(=O)Nc1ccc(C)cc1 | . | ? | 0% | . | -6 | 18µM*
COc1cccc(/C=C/C(=O)OCC(=O)N2c3ccccc3CC2C)c1OC (stereo not drawn) | -2 | 3% | 0% | 10 | 3 | 4%
O=C1CCCc2nn(-c3ccccc3)c(-c3ccncc3)c21 | -7 | ? | -2% | 0 | 1 | 16µM*
CN(C)c1cccc(C(=O)N2CCC(c3ccncc3)CC2)c1 | . | 21µM* | -2% | . | -9 | -75%
CCC(c1nnnn1CCc1ccccc1)N1CCN(c2ccc(OC)cc2)CC1 (stereo not drawn) | -17 | ? | -3% | -1 | 3 | ?
O=C(CC(Nc1ccccc1)C(=O)O)c1ccccc1 (stereo not drawn) | -22 | ? | 0% | 11 | -3 | ?
COc1ccc(C2=CC(c3cc(Br)ccc3F)n3c(nc4ccccc43)N2)cc1 (stereo not drawn) | . | ? | -5% | . | -4 | ?
COc1cc2c(NC3CCN(C)CC3)nc(N3CCCN(C)CC3)nc2cc1O | . | 13% | 4% | . | . | -20%
CCCNC(=S)N1CCC(C(=O)c2ccc(OC)cc2)CC1 | -13 | -27% | . | -2 | -8 | 21µM*
COc1cc(C(=O)OCc2cc(=O)n3nc(C4CCCCC4)sc3n2)cc(OC)c1OC | . | 12µM* | -2% | . | 2 | 10µM*
CCCN(CCC)C(=O)Cn1c(=O)c2sccc2n2c(=S)sc(-c3ccccc3)c12 | -14 | -16% | 0% | 23 | -5 | -12%
CCN(CC)CCCNC(=O)c1nn2c(C(F)(F)F)cc(-c3ccccc3)nc2c1Cl | -13 | ? | 2% | ? | -15 | ?
CSc1nnc(-c2cc3c(-c4ccccc4)nn(C)c3s2)n1C | 1 | ? | ? | ? | -2 | 23µM*
O=C(NCCCN1CCN(c2ccccc2F)CC1)C1CC(=O)N(C2CCCC2)C1 (stereo not drawn) | -77* | -9% | 1% | 12 | 41* | -21%
COc1cccc(NC(=O)C(Sc2nnc(Nc3ccccc3C)s2)c2ccccc2)c1 (stereo not drawn) | -54* | 16µM* | 0% | -51* | -11 | 21µM*
O=C(COc1ccccc1-c1ccccc1)N/N=C/c1ccccn1 | 53 | 23µM* | -4% | 55 | -1 | 23µM*
